Assay results published in the OligoGym collection.

Target: WDR59
Assay: pooled miR-30 sensor sort-seq; sequence = guide strand
Settings: shRNA
Further: reference of the scale not given here.

| Sequence | sensor-assay potency score (higher = more potent) |
| --- | --- |
| TACTAGAATTTTATTAGCCAAG | -1.53 |
| TAAAGCTAGGATATCGACTATG | -0.97 |
| ATAGACAACACACAAAGCGCAG | -1.07 |
| TTGATCTGTCGATTGCCAGAGT | -0.462 |

Target: WDR74
Assay: as above
Settings: shRNA

| Sequence | sensor-assay potency score (higher = more potent) |
| --- | --- |
| TTCAAGATCCCAGTCTCGGTGC | -0.0333 |
| TTCTTCTTTCTCCGTCTCGTTT | -0.81 |
| TGTCTCTGTGTCTTCTAGGGGC | -0.152 |
| TTTCGCTGAAGATTTACCCCTT | 0.223 |
| TTGAGACTTGAGATAAACCTTA | 0.692 |
| TGACAAGCTTCTGTGATCCTGG | 0.195 |
| TTCACCGTCCTGTCCGCGCAGC | -1.09 |
| TAGTGAGTACTCTCCATAGGTG | -0.709 |
| ATATCTTCAAAGCATTCTCTTT | -1.27 |
| TGGATCATAAACACGGACCTGG | 0.064 |
| TATCTTCAAAGCATTCTCTTTC | -0.0108 |
| TATCCTCAAGACTCTGTCCAAG | -0.997 |

Target: WDR7
Assay: as above
Settings: shRNA

| Sequence | sensor-assay potency score (higher = more potent) |
| --- | --- |
| TGTCTTTATTGCTTGAACCATC | -1.06 |
| ATATTTGGAACACACAACCAAA | -1.51 |
| TTAATTTGCAGTTCTACTGAAA | -0.417 |
| TATTGCTTGAACCATCAGGGAG | -0.959 |
| TTGTCCGTCGTGACATCCTGTT | -0.875 |
| TAGCTGACCATGTAGAACCTGC | 0.024 |
| TAAGTGAATCAACAGCAGCAGG | -1.52 |
| TAACACAGTGCATAGCAGCTAA | -0.462 |
| TTAGACAAACAAGTGATTGATG | -0.425 |
| TTAGGTTTGTCTTTATTGCTTG | 0.201 |
| TTTGTCCGTCGTGACATCCTGT | -0.661 |
| TTTAGAATCTCAACTGCTGTTA | 0.0218 |

Target: WDR96
Assay: as above
Settings: shRNA

| Sequence | sensor-assay potency score (higher = more potent) |
| --- | --- |
| TTTTTGAGTAGTTTCTTGCAGT | -0.3 |
| TACATCTTTACTTTCCATCATG | -0.972 |
| TACACAAGCACAATCCTCCAGC | -0.19 |
| TTGCTGATCATAAACGACGTGC | 0.0797 |
| TCATCTTGCACAACAAGCGTTC | -0.652 |
| TAATCTTTCAACTTCAGTCTGT | 0.842 |
| TTGCCTTTCAATTTGGTCCTTC | 0.277 |
| TAAGTTGTCATAGTGCTCCTTG | 0.702 |
| TTACACAAAATGATACTCGATT | -0.176 |
| TTTCTCTAGAGCTTAATTCTTC | -0.586 |
| TAGATTTCCGAACAGCTTCTGA | -0.901 |
